Values joined by “and” are separate entries in the source; they are usually repeats but may differ in a detail not shown here. Equal entries are not always repeated. Records with an inconclusive call do not appear. Active and inactive are the calls of the source. Unless noted, the call rests on the fitted dose curve; in most records, active means well fitted curve in the direction sought with a large enough effect; inconclusive means small, poorly fitted or top-dose-only effect, or another doubt; inactive means no such curve, though single readings can be large; an effect the other way counts as inactive or inconclusive.

Assay [1] has as its target Lysosomal acid glucosylceramidase (Homo sapiens) (UniProt P04062). The assay can be described thus: Glucocerebrosidase-p2 (AID 348; in the data active means potency below about 10 µM; further: potency means the concentration at half of the fitted maximal effect). Conditions: purified GBA, blue fluorogenic substrate, 40 min. In outline:
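Compounds titrated from 0.6 nM upwards against 0.2 nM enzyme in pH 5.9 citric acid/KH2PO4, taurocholate, tween-20; blue fluorogenic substrate 80 uM, 40 min room temperature, stopped and read Ex 365/Em 440 for AC50.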

For assay [2], the target named is Cytochrome P450 1A2 (Homo sapiens) (UniProt P05177). The assay can be described thus: p450-cyp1a2 (AID 410; calls by dose curve; further: potency means the concentration at half of the fitted maximal effect;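 on activity change, negative = inhibition: -100% = full effect of reference inhibitor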). The settings on record: recombinant CYP1A2, luciferin-ME demethylation, luminescence; series mostly up to 57 µM. Summed up: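 Human CYP1A2 (20nM) demethylated Luciferin-ME at its Km (100uM) in 100mM KPO4. After 10 min compound preincubation, NADPH regeneration ran the reaction 60 min at room temperature. Luciferin was read by luminescence, normalized to 57 uM furafylline.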
Chain of Cytochrome P450 1A2 (Homo sapiens) (P05177 whole entry, looked up): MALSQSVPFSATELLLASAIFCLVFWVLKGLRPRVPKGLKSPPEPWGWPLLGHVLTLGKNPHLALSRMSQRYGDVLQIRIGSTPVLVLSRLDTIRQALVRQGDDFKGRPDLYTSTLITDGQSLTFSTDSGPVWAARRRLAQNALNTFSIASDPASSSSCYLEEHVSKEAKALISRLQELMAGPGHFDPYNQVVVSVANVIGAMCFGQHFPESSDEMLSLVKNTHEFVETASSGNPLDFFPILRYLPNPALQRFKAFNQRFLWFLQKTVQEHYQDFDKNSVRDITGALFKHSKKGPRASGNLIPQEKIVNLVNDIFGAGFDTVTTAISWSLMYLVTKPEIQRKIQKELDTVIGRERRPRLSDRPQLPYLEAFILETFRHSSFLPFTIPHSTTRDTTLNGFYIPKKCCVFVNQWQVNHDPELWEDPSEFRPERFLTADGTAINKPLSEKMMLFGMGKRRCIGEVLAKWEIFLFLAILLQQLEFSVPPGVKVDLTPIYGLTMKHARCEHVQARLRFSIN

A short description of assay [3]: Stat Signaling Pathway (AID 446; active means well fitted curve in either direction with a large enough effect, not every such curve was filed as active;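 further: ME-180 cervical cancer cells given 40 pM IL-6 alongside compound; SIE-controlled beta-lactamase reporter measured as 460/530 nm FRET emission ratio; on the % scale 0 is the no-effect control and ±100 the full control effect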). Conditions: ME-180 SIE beta-lactamase reporter, IL-6 stimulated, 5 h; at 7.69 µM (top of the series) unless noted. Summed up: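 Screening format detects activators and inhibitors alike: ME-180 SIE-bla cells stimulated at 40 pM IL-6 for 5 hrs with compound, then dual-emission beta-lactamase read at 405 nm excitation.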
For assay [4], the target named is Glucocorticoid receptor (Homo sapiens) (UniProt P04150). As to the kind of experiment: GR-GFP Redistribution (AID 450;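 active means compounds whose dose series gives a full or clear partial fitted curve of increased nuclear translocation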; further: potency means the concentration at half of the fitted maximal effect). Conditions: U2OS GR-GFP nuclear translocation, laser cytometry, 2 h.
Chain of Glucocorticoid receptor (Homo sapiens) (P04150 whole entry, looked up, the tested form may be a part): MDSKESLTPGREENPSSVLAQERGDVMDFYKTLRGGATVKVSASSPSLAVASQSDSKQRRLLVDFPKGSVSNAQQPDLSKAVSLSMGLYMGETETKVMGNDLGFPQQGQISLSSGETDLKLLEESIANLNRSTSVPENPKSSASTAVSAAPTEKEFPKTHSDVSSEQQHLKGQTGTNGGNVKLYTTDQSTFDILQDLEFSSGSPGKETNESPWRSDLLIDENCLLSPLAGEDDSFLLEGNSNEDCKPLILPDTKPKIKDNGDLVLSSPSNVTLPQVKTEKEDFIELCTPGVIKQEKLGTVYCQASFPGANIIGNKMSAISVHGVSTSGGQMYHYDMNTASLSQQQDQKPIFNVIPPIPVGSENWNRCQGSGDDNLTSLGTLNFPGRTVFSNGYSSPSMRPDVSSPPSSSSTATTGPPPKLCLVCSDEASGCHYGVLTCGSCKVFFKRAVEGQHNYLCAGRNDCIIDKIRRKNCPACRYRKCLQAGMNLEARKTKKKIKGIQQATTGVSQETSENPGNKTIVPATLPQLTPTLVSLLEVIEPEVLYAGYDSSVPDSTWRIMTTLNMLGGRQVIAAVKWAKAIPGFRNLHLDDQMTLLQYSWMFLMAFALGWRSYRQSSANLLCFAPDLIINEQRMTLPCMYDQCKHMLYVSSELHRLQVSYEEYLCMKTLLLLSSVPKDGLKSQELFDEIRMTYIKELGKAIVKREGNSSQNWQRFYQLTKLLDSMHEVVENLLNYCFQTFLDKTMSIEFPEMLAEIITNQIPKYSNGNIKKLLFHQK
Assay [5] has the same target. The assay can be described thus: GR-EFC Redistribution (AID 451; calls by dose curve; further: potency means the concentration at half of the fitted maximal effect). The settings on record: CHO-K1 GR-EFC translocation, beta-gal luminescence, 2 h. In outline: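 CHO-K1 cells expressing nuclear EA and GR-ED fragments of b-gal; compounds titrated up to 46 uM final, 2 h at 37 C. GR nuclear translocation read as complemented b-gal luminescence after 1 h RT detection.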

In assay [6] the target is Mitogen-activated protein kinase 10 (Mus musculus) (UniProt Q61831). As to the kind of experiment: JNK3 AlphaScreen Assay (AID 530; active means well fitted curve in either direction with a large enough effect, not every such curve was filed as active;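 further: kinase came from lysate of stimulated human HepG2 cells; signal reports phosphorylation of biotinylated GST-cJun 1-79 at Ser73 with 10 µM ATP; on the % scale 0 is the no-effect control and ±100 the full control effect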). The settings on record: JNK3 lysate, c-Jun phosphorylation; series mostly up to 57.1 µM. In outline: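 qHTS format: compounds tested as titrations against IL-1beta/TNF-alpha-activated HepG2 lysate JNK3 with biotin-GST-cJun substrate and 10 uM ATP at room temperature. Loss of anti-phospho-cJun AlphaScreen signal indicates inhibition.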

Assay [7] has as its target Cytochrome P450 3A4 (Homo sapiens) (UniProt P08684). As to the kind of experiment: qHTS Assay for Activators of Cytochrome P450 3A4 (AID 885). Further: nearly all actives have a fitted effect of over 65% in size. Conditions: recombinant CYP3A4, Luciferin-PPXE luminescence, 60 min; series mostly up to 57.1 µM. In outline:
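Steps: enzyme/substrate mix dispensed; compound added, 10 min RT; NADPH regeneration solution added, 60 min RT; luciferin detection buffer stops reaction; 20 min later luminescence measured.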
In general terms: Quantitative high-throughput screening tests each substance at several concentrations.

Assay [8] addresses Cytochrome P450 2C19 (Homo sapiens) (UniProt P33261). As to the kind of experiment: qHTS Assay for Inhibitors and Substrates of Cytochrome P450 2C19 (AID 899). Further: potency means the concentration at half of the fitted maximal effect; nearly all actives have a fitted effect of over 60% in size. Conditions: recombinant CYP2C19, luciferin-H EGE luminescence; series mostly up to 57.1 µM. In outline: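 Luminescent read-out of luciferin formed from Luciferin-H EGE (10uM, equal to KM). Enzyme 5nM in 50mM KPO4; compound added, 10 min at 37C, then NADPH regenerating system for 60 min at 37C. Full inhibition defined by 57uM ketoconazole.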

A short description of assay [9]: qHTS Assay for Lipid Storage Modulators (AID 1519; calls by dose curve). The settings on record: Drosophila S3 cells, BODIPY lipid droplet/cell ratio, laser cytometry, cells loaded with oleic acid. Summed up: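 Cells seeded at 5,000 per well were treated with compounds over a concentration series and loaded with oleic acid (400 uM, as added). Lipid droplet fluorescence (488 nm excitation, 500-530 nm channel) was read by laser-scanning cytometry and normalized to 20 uM Triacsin C.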

For assay [10], the target named is Ubiquitin carboxyl-terminal hydrolase 1 (Homo sapiens) (UniProt O94782). As to the kind of experiment: Inhibitors of USP1/UAF1: Pilot qHTS (AID 504865). Further: nearly all actives have a fitted effect of over 35% in size. Further: potency means the concentration at half of the fitted maximal effect. The settings on record: purified USP1/UAF1, Ub-rhodamine cleavage fluorescence; series mostly up to 54.9 µM. Summed up:
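In 50mM HEPES pH 7.8 containing 0.5mM EDTA, 1mM TCEP, 0.1 mg/ml BSA and 0.01% Tween-20, 1nM USP1/UAF1 is exposed to compound for 15 min, then Ub-Rho (150nM final) is added and fluorescence is read over time.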

Assay [11] in a line: Confirmation and Secondary Assay for Modulators of Hemoglobin Beta Chain Splicing at IVS2 654 locus (AID 910).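 Further: HeLa cells stably carrying EGFP split by mutant beta-globin IVS2-654 intron; % of control where 0% means no effect.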 Conditions: HeLa EGFP-654 splicing reporter, GFP fluorescence, 48 h; series mostly up to 38.3 µM. Summed up: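 HeLa cells stably expressing EGFP interrupted by β-globin IVS2-654 intron, seeded overnight in Opti-MEM/2% FCS, then treated 2 days at 37 °C. Restored splicing read as total peak GFP intensity per well by laser scanning cytometry (488 nm excitation, 500–520 nm emission); 500 nM antisense PNA as control.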

Assay [12] concerns the target Glutathione peroxidase 1 (Homo sapiens) (UniProt P07203). As to the kind of experiment: Primary qHTS Assay for Inhibitors of Recombinant Selenoprotein Glutathione Peroxidase 1 (GPX1) (AID 1845191). Further: nearly all actives have a fitted effect of over 65% in size. Conditions: recombinant GPX1, GR-coupled NADPH fluorescence, 15 min; series mostly up to 48.8 µM. In outline: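 GR-coupled assay: compounds preincubated 30 min at room temperature with GPX1, then reaction started with CHP; final 10 nM GPX1, 1 mM GSH, 0.5 mM CHP, 0.5 mM NADPH, 100 nM GR, 0.01% BSA, pH 7.5 Tris buffer. NADPH fluorescence (340/450 nm) read at 0 and 15 min.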

Assay [13] is described as follows: AP1 Signaling Pathway (AID 357; active means well fitted curve in either direction with a large enough effect, not every such curve was filed as active; further: on the % scale 0 is the no-effect control and ±100 the full control effect). The settings on record: ME-180 (cervical carcinoma) AP-1-bla reporter, EGF-induced, beta-lactamase ratio, 5 h; at 7.69 µM (top of the series) unless noted. Summed up: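 Cells are seeded overnight, exposed to compound titrations and an EC50 level of EGF for 5 hours at 37 °C, then loaded with CCF4 dye for 2.5 hours. Beta-lactamase activity under the AP-1 element is read as a blue/green ratio.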

The nature of assay [14]: NFAT Signaling Pathway (AID 444; active means well fitted curve in either direction with a large enough effect, not every such curve was filed as active;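 further: carbachol stimulus at about its EC50 of 1 µM final; on the % scale 0 is the no-effect control and ±100 the full control effect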). The settings on record: Jurkat NFAT-bla M1, carbachol, beta-lactamase ratio, 5 h; at 7.69 µM (top of the series) unless noted. Summed up: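 Jurkat cells with NFAT-driven β-lactamase reporter and co-expressed M1 receptor, stimulated with carbachol (final 1 uM, ~EC50), compound titration, 5 h at 37 °C. CCF4 loaded 1 h at RT; 460/530 nm ratio gave %activity and AC50.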

Assay [15] has as its target 3',5'-cyclic-AMP phosphodiesterase 4B (Homo sapiens) (UniProt Q07343). As to the kind of experiment: qHTS Assay for Inhibitors of PDE-IV (AID 607; active means well fitted activation curve with a large enough effect in the main read-out, with a control signal flat, not every such curve was filed as active; further: % of control where 0% means no effect). Conditions: HEK293 ACTOne CNG channel cells, membrane potential fluorescence; series mostly up to 22.9 µM. In outline: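 The readout is membrane depolarisation from a cAMP-sensing CNG channel, detected with a potential dye at ex 535/em 590. Cells were HEK293-derived (endogenous PDE-IV) at 1000 cells/well, titrated up to 22.9 uM final.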

Assay [16] is described as follows: qHTS profiling for inhibitors of Plasmodium falciparum proliferation (AID 504749).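 Further: 0% = DMSO vehicle and full inhibition = artemisinin control; nearly all actives have a fitted effect of over 60% in size.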 Conditions: P. falciparum in erythrocytes, SYBR Green DNA, 72 h, at 12.8 µM (top of the series). In outline:
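Readout was DNA-dye fluorescence from lysed cultures, ex 485/em 535 nm. Parasitized red cells had grown 72 h with compound; data scaled between 0.29 uM artemisinin and DMSO wells and corrected using vehicle-only plates.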

Assay [17] has as its target Cytochrome P450 3A4 (Homo sapiens) (UniProt P08684). As to the kind of experiment: qHTS Assay for Inhibitors and Substrates of Cytochrome P450 3A4 (AID 884). Further: on the % scale 0 is the no-effect control and ±100 the full control effect; nearly all actives have a fitted effect of over 50% in size. Conditions: recombinant CYP3A4, Luciferin-PPXE luminescence; series mostly up to 57.1 µM. Summed up: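 20 nM human CYP3A4 with 25 uM Luciferin-PPXE (at KM) in 200 mM KPO4, preincubated 10 min with compound; NADPH regeneration started a 60 min RT reaction. Luciferin detected by luminescence, normalized to 57 uM ketoconazole as full inhibition.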

The nature of assay [18]: Confirmation and Secondary Assay for Modulators of Hemoglobin Beta Chain Splicing at IVS2 705 locus (AID 930).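 Further: HeLa cells stably expressing the EGFP-705 splicing reporter; GFP fluorescence per well restored by corrected splicing of the IVS2-705 intron in EGFP; % of control where 0% means no effect.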 Conditions: HeLa EGFP-705 splicing reporter, GFP fluorescence, 48 h; series mostly up to 38.3 µM. In outline: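 First, HeLa EGFP-705 cells are seeded at 500/well in Optimem with 2% FCS and left overnight. Next, compound or DMSO is added for 2 days. Finally wells are laser-scanned and total peak GFP intensity scored.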

The mark [19] stands for this setting: measured here: cell count channel max response.
Where [20] appears, read: measured here: lipid channel max response.

Chain of Glutathione peroxidase 1 (Homo sapiens) (P07203 whole entry, looked up): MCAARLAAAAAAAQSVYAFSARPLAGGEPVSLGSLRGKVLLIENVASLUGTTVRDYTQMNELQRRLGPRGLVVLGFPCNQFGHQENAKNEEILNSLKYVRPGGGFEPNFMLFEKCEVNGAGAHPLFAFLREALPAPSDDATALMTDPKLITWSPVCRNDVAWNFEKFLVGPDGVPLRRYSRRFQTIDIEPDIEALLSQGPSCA
Chain of 3',5'-cyclic-AMP phosphodiesterase 4B (Homo sapiens) (Q07343 whole entry, looked up): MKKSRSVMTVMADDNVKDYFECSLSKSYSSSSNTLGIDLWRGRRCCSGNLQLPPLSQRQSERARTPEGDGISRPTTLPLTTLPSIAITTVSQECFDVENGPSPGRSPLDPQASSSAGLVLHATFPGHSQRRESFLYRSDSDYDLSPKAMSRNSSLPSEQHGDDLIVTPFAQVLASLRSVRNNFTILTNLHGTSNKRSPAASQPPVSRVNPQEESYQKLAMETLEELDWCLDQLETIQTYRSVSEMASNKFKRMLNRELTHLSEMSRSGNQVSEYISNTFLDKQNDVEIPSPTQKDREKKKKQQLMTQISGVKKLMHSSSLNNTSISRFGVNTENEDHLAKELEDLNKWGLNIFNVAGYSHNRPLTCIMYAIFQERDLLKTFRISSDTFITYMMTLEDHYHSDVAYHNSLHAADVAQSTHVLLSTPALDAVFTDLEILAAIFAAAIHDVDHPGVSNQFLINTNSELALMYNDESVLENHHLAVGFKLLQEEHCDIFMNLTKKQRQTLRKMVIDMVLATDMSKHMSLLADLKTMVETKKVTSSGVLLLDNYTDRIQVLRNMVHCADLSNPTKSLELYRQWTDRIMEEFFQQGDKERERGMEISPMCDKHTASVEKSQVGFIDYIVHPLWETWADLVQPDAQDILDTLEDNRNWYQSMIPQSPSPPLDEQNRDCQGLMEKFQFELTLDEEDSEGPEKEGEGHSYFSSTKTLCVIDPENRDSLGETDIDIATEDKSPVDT
Chain of Ubiquitin carboxyl-terminal hydrolase 1 (Homo sapiens) (O94782 whole entry, looked up): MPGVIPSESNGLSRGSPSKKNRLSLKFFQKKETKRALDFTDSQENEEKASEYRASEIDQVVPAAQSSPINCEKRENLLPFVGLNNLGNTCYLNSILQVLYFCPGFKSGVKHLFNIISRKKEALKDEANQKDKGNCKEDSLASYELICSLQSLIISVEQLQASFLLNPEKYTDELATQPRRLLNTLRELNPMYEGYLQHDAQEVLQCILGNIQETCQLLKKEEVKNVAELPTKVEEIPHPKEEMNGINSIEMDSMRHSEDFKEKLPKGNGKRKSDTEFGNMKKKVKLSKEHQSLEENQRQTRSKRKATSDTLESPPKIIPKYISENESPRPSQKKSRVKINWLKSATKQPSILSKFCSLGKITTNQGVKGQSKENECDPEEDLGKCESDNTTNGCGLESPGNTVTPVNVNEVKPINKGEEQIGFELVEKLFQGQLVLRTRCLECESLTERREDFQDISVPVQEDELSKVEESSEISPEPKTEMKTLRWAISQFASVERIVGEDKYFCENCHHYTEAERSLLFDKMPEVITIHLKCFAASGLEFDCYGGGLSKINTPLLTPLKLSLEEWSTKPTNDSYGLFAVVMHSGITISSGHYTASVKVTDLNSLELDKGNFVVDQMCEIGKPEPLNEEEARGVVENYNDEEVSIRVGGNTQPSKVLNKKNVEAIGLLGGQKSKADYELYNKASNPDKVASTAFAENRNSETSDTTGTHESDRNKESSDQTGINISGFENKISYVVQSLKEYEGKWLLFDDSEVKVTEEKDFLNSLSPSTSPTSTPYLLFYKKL
Chain of Cytochrome P450 3A4 (Homo sapiens) (P08684 whole entry, looked up): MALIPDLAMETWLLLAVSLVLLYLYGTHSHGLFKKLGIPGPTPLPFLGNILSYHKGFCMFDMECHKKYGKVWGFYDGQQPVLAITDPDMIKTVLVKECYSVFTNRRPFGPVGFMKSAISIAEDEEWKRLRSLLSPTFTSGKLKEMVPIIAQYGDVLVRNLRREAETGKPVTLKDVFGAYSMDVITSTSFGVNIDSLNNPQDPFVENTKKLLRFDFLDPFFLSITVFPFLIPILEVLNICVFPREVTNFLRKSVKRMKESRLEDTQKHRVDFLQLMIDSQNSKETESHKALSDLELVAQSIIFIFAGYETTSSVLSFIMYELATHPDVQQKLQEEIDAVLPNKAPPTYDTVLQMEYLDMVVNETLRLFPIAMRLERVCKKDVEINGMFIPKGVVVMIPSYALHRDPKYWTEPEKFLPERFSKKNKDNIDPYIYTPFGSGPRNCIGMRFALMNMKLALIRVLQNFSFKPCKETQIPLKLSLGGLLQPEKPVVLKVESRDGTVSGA
Chain of Lysosomal acid glucosylceramidase (Homo sapiens) (P04062 whole entry, looked up): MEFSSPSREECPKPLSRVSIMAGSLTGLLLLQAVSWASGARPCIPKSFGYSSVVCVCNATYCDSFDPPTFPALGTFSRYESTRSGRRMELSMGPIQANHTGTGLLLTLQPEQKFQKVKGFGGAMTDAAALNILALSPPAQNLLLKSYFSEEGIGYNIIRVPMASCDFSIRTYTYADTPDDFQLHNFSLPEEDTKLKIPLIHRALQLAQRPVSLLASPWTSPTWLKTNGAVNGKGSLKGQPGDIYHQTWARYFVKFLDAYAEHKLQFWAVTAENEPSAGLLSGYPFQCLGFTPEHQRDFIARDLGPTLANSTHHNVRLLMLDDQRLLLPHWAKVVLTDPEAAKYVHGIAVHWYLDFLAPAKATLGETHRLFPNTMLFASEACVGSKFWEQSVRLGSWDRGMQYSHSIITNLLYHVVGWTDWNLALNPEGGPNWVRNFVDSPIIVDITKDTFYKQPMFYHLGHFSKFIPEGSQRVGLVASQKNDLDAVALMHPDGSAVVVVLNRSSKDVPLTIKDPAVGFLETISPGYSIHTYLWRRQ
Chain of Cytochrome P450 2C19 (Homo sapiens) (P33261 whole entry, looked up): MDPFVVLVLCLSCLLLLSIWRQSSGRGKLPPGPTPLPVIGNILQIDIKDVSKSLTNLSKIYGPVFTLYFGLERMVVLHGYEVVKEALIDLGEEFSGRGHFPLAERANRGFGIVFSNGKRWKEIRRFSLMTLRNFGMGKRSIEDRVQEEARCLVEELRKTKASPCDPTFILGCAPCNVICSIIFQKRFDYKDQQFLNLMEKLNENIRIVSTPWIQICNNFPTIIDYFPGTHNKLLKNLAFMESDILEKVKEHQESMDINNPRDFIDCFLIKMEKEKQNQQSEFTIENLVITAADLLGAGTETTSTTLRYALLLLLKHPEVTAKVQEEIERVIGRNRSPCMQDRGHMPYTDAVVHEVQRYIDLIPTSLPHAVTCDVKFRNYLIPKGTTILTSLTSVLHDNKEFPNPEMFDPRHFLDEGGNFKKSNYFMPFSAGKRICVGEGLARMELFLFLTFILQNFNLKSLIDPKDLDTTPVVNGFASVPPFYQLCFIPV

As for `FC(F)(F)c1ccccc1-c1ccc2ncnc(N3CCOCC3)c2c1`, the Potency is > 11.4 µM (inactive) in assay [1]; 0.251 µM (active) in [2]; > 46 µM (inactive) in assay [4]; > 46 µM (inactive) in assay [5]; 0.631 µM (active) in assay [8]. Besides, the activity, negative = inhibition in [3] is 4.75% (inactive). Also, the Potency result in assay [6], in [7] and in assay [10] was “inactive” throughout. Moreover, the activity change, negative = inhibition in assay [9] (at 57.5 µM (top of the series)) was 5.7% (inactive). Also, the max response in assay [9] (setting [19]) came to 20.5%; in assay [9] (setting [20]) it was 23.6%.

For `CC1(C)SC2C(NC(=O)Cc3ccccc3)C(=O)N2C1C(=O)O` (stereo not drawn), the Potency entry in assay [11] and in [10] was “inactive” in each case. In [9] (at 57.5 µM (top of the series)), the activity change, negative = inhibition is 5.55% (inactive). Further, the max response turned out to be 11.4% in assay [9] (setting [19]) and 23.9% in [9] (setting [20]). Further, in [12], the outcome was inactive.

As to `C[C@@H]1CCC[C@H](C)N1NC(=O)c1ccc(Cl)c(S(N)(=O)=O)c1`, the activity change, negative = inhibition in [13] is 2.6% [at 17.2 µM] (inactive) and 10.6% [at 17.2 µM] (inactive); in assay [14], 2.78% [at 17.2 µM] (inactive) and -21.9% [at 17.2 µM] (inactive); in assay [9] (at 25.7 µM (top of the series)), 1.49% (inactive). Besides, the Potency entry in [2], in assay [6], in assay [15] and in assay [10] was “inactive” each time. Moreover, the activity, negative = inhibition is 9.09% [at 17.2 µM] (inactive) and 21.6% [at 17.2 µM] (inactive) in assay [3]; 12.8% (inactive) in [16] (parasite line A); 12% (inactive) in assay [16] (parasite line B). Also, the Potency in [4] and in assay [5] was > 20.6 µM (inactive) throughout. Further, the max response in assay [9] (setting [19]) was found to be 17.3%; in assay [9] (setting [20]), 17%. For the same compound, in assay [12], the outcome was inactive.

With `C=C[C@](C)(O)CCC=C(C)C`, the Potency result in assay [17], in assay [11] and in assay [10] was “inactive” in each case. Also, the result in [18] was inactive. Moreover, in [9] (at 57.5 µM (top of the series)), the activity change, negative = inhibition was 3.04% (inactive). Also, the max response stood at 15.3% in [9] (setting [19]) and 20.7% in assay [9] (setting [20]).

With `O=c1c(-c2ccc(F)cc2)nc2cnc(N3CCOCC3)nc2n1C1CC1`, the figures for the Potency in assay [1], in [4] and in assay [5] were > 11.4 µM (inactive), > 9.22 µM (inactive) and > 46 µM (inactive), respectively. The activity change, negative = inhibition in assay [13] is 16.2% (inactive); in assay [9] (at 57.5 µM (top of the series)), 5.31% (inactive). Besides, the Potency entry in [2], in [6], in [15] and in assay [10] was “inactive” each time. Further, the values for the max response in assay [9] (setting [19]) and in [9] (setting [20]) were 17.4% and 19.7%, respectively.

As to `COc1ccc2ccc(=O)oc2c1`, the Potency result in [17], in assay [11] and in [10] was “inactive” each time. The call in assay [18] was inactive. In assay [9] (at 57.5 µM (top of the series)), the activity change, negative = inhibition was 7.71% (inactive). In addition, the max response is -2.86% in assay [9] (setting [19]) and 5.5% in [9] (setting [20]).

For `N#Cc1cccc(-c2ccc3ncnc(NCc4ccccc4)c3c2)c1`, the Potency in [1] is > 11.4 µM (inactive); in assay [2], 0.1 µM (active); in [4] it was > 46 µM (inactive); in [5] it was > 46 µM (inactive); in assay [10], 15.8 µM (active). Besides, the activity, negative = inhibition in assay [3] was -18.2% (inactive). Besides, the Potency entry in assay [6] and in [7] was “inactive” each time. The activity change, negative = inhibition in assay [9] (at 57.5 µM (top of the series)) is -0.0166% (inactive). In addition, the max response in assay [9] (setting [19]) was found to be 4.36%; in [9] (setting [20]), 2.9%.

`CC(C)(S)[C@H](N)C(=O)O`: the Potency is > 11.4 µM (inactive) in assay [1], > 46 µM (inactive) in assay [4] and > 9.22 µM (inactive) in assay [5]. Besides, the activity change, negative = inhibition is 1.59% (inactive) in assay [13], 8.46% (inactive) in assay [14], 1.55% [at 11.4 µM] (inactive) in [6] and 4.84% (inactive) in assay [9] (at 57.5 µM (top of the series)). Further, the Potency entry in [15], in assay [17] and in assay [11] was “inactive” in each case. Besides, the outcome in assay [18] was inactive. Moreover, the max response amounted to 10.4% in [9] (setting [19]) and 19.3% in assay [9] (setting [20]). Moreover, the outcome in [12] was “inactive [at 4.49 µM]”.

Source of the values: PubChem BioAssay (NCATS).
